The results in this text go back to PubChem BioAssay.

Values without a mark were called inactive. No rule for the calls is given here.

This assay relates to Aerobactin synthetase IucA (Klebsiella pneumoniae hvKP1). The assay is described as follows: Biochemical IucA enzyme inhibition primary screen of the Spectrum library (AID 1346200).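 Also: 100% = wells without compound and 0% = wells lacking enzyme.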 The following applies: malachite green pyrophosphate, A620, at 8 µM, stronger effect = lower value.
Consider `CCCCCCCC/C=C/CCCCCCCCOP(=O)([O-])OCC[N+](C)(C)C`, for which the activity remaining is 96.1%.
Regarding `Nc1ccc(C(=O)O)c(O)c1` (tested in a mixture with another compound), the activity remaining was 86.3%.
In the case of `COc1ccc2c(c1)OC[C@@H](Cc1ccc(OC)c(OC)c1)[C@@H]2O`, the activity remaining is 121%.
The same measure for `O=C(O)CCC(=O)OC[C@@H](NC(=O)C(Cl)Cl)[C@H](O)c1ccc([N+](=O)[O-])cc1`: 110%.
On to `O=C(CCCCCCCCCCCCC1CCCC1)Nc1ccc(S(=O)(=O)c2ccc(NC(=O)CCCCCCCCCCCCC3CCCC3)cc2)cc1`, for which the activity remaining is 94.8%.
Consider `CC(=O)N[C@@H](Cc1c[nH]c2ccccc12)C(N)=O`, for which the activity remaining is 122%.
The same measure for `COc1ccc2cc3[n+](cc2c1OC)CCc1cc2c(cc1-3)OCO2`: 86.3%.
The same measure for `CC(=O)N[C@@H](Cc1c[nH]c2ccccc12)C(=O)O`: 110%; for `N.N.O=C(O)C1(C(=O)O)CCC1.[Pt]`: 94.6%.
To `C[C@]12C=CC(=O)C=C1CCC1C2[C@@H](O)C[C@@]2(C)C1CC[C@]2(O)C(=O)CO` (stereo not given in full) belongs 119%.
As to `C[C@@H]1CC2C3C[C@H](F)C4=CC(=O)C=C[C@]4(C)[C@@]3(F)[C@@H](O)C[C@]2(C)[C@@]1(O)C(=O)CO` (stereo not given in full), the activity remaining is 113%.
To `OCc1ccccc1O[C@@H]1O[C@H](CO)[C@@H](O)[C@H](O)[C@H]1O` belongs 101%.
With `OCCc1ccccc1`, the activity remaining was 117%.
Take `FC(F)(F)C(Cl)Br` (stereo not given): the activity remaining was 106%.
To `COC1=CC(=O)C[C@@H](C)[C@]12Oc1c(Cl)c(OC)cc(OC)c1C2=O` belongs 115%; to `O=C(Oc1cccc2cccnc12)c1ccccc1`, 92.9%.
To `C=CCSCC=C` belongs 109%.
Turning to `CC(=O)Oc1ccc2c(c1)CCC1C2CC[C@@]2(C)C1C[C@@H](OC(C)=O)[C@@H]2OC(C)=O` (stereo not given in full), the activity remaining is 97.3%.
To `O=S(=O)(O)CCS` belongs 118%.
To `CC(=O)O[C@H]1[C@@H]2[C@@H](OC(=O)Cc3ccccc3)[C@@H](C)C[C@]2(OC(C)=O)C(=O)/C(C)=C/[C@H]2[C@H](CC[C@@]13CO3)C2(C)C` belongs 103%.
Consider `C[C@H]1COc2c(N3CCN(C)CC3)c(F)cc3c(=O)c(C(=O)O)cn1c23`, for which the activity remaining is 113%.
To `Nc1ncnc2nc[nH]c12` belongs 105%; to `Cc1cc(-n2c(=O)[nH]c(=O)n(C)c2=O)ccc1Oc1ccc(SC(F)(F)F)cc1`, 109%.
The same measure for `O=C(O)CCCCCCCCCCCCC1C=CCC1` (stereo not given): 118%.
To `O=C(O)c1cn(C2CC2)c2cc(N3CCNCC3)c(F)cc2c1=O` belongs 77.6%; to `CC(C)c1c(O)ccc2c1CCC1C(C)(C)CCC[C@]21C` (stereo not given in full), 116%; to `C/C=C1\[C@H]2C=C(C)C[C@]1(N)c1ccc(=O)[nH]c1C2`, 122%.
Consider `CCc1ccc2c(O)c3c(cc2c1C(=O)OC)C(=O)c1c(O)ccc(O)c1C3=O`, for which the activity remaining is 115%.
To `COc1cc2c(cc1OC)C1(O)C(=O)c3ccc(O)c(C(=O)O)c3OC1CO2` (stereo not given) belongs 117%; to `CO[C@@]1(NC(=O)Cc2cccs2)C(=O)N2C(C(=O)O)=C(COC(N)=O)CS[C@@H]21`, 108%.
The same measure for `CCC(=O)O[C@H]1[C@H](O[C@@H]2[C@@H](C)[C@H](O[C@H]3C[C@@](C)(OC)[C@@H](O)[C@H](C)O3)[C@@H](C)C(=O)O[C@H](CC)[C@@](C)(O)[C@H](O)[C@@H](C)C(=O)[C@H](C)C[C@@]2(C)O)O[C@H](C)C[C@@H]1N(C)C`: 121%; for `CCc1nc(N)nc(N)c1-c1ccc(Cl)cc1`: 108%; for `CCOC(=O)c1c(C)cc(OC)cc1O`: 110%.
As for `CC1(C)C[C@@H]2C(=O)CC[C@H]3O[C@]3(C)CC[C@H]21`, the activity remaining was 110%.
The same measure for `C=C1C(C2(C)C=CC(=O)C(C)(C)C2CC(=O)OC)CC[C@@]2(C)[C@H](c3ccoc3)OC(=O)C3OC132` (stereo not given in full): 105%; for `NC(Cc1cc(I)c(Oc2ccc(O)c(I)c2)c(I)c1)C(=O)O` (stereo not given): 97.1%; for `COc1cc(O)cc(/C=C/c2ccccc2)c1`: 104%.
The same measure for `CC(=O)Oc1cc(C)c2c(c1C(OC(C)=O)OC(C)=O)Oc1c(c(C)c(OC(C)=O)c3c1C(OC(C)=O)OC3=O)OC2=O` (stereo not given): 96.1%.
To `C[C@H]1O[C@@H](O[C@H]2[C@@H](O)C[C@H](O[C@H]3[C@@H](O)C[C@H](O[C@H]4CC[C@]5(C)C6C[C@@H](O)[C@]7(C)[C@@H](C8=CC(=O)OC8)CC[C@]7(O)C6CC[C@@H]5C4)O[C@@H]3C)O[C@@H]2C)C[C@H](O)[C@@H]1O` (stereo not given in full) belongs 118%.
For the molecule `C#C[C@]1(O)CCC2C3CCc4cc(O)ccc4C3CC[C@@]21C` (stereo not given in full), the activity remaining was 105%.
